Source: PubChem BioAssay (NCATS)
Results filed as inconclusive are left out. Active and inactive are the calls of the source. Calls come from the whole dose curve; as a rule, active = well fitted cell-killing curve with a large enough effect; inconclusive = small, poorly fitted or top-dose-only effect, or effect the other way; inactive = no such curve, though single readings can be large or run the other way.

Assay: Cell Viability - LYMP2-005 (AID 967);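 note: cells exposed to compound for 24 h at 37 °C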
Conditions: LYMP2-005 lymphoblastoid cell viability; series mostly up to 92.2 µM; activity change, negative = viability loss: at the top concentration
Description: NIH Chemical Genomics Center [NCGC]
NIH Molecular Libraries Screening Centers Network [MLSCN]
National Institutes of Environmental Health Sciences [NIEHS]
National Toxicology Program [NTP]
We have developed a 1536-well cell-based assay for quantitative high throughput screening (qHTS) against a number of cell lines to determine in vitro cytotoxicity of small molecules. This particular assay uses a human lymphoblastoid cell line (LYMP2-005) purchased from Coriell Institute for Medical Research.
NCGC Assay Protocol Summary:
The CellTiter-Glo luminescent cell viability assay (Promega) is a homogeneous method to measure the number of viable cells in culture. The end point readout of this assay is based on quantitation of intracellular ATP, an indicator of metabolic activity, using the luciferase reaction. Luciferase catalyzes the oxidation of beetle Luciferin to oxyluciferin and light in the presence of ATP. The luminescent signal is proportional to amount of ATP present.
Using the CellTiter-Glo luminescent cell viability assay, the amount of cellular ATP was measured in the lymphoblastoid cell line with complete culture medium following compound treatment for 24 hours. The assay was performed in opaque white Kalypsys 1536-well plates. In the screen, tetraoctylammonium bromide was used as positive control. Library compounds were measured for their ability to cause acute toxicity in the cell line, as reflected by a decrease in intracellular ATP levels, in a concentration-dependent manner. […] AC50 values were determined from concentration-response data modeled with the standard Hill equation.
qHTS protocol for CellTiter Glo lymphoblastoid cellular assay
[Step] [Parameter] [Value] [Description]
1. Reagent; 5 uL; 2500 lymphoblastoid cells/well
2. Time; 5 hr; 37 C incubation
4. Controls; 23 nL; Tetraoctylammonium bromide 6.4pM to 92 uM
5. Time; 24 hr; 37 C incubation
6. Reagent; 5 uL; CellTiter Glo reagent
7. Time; 30 min; Room Temperature
8. Detection; Luminescence; Viewlux plate reader
Keywords: cell viability, cytotoxicity, lymphoblastoid cell line, luminescence, NTPHTS, NTPHTS_NCGC, NIEHS, DSSTox, MLSMR, MLSCN, NIH Roadmap, qHTS, NCGC

| Structure (SMILES) | activity change, negative = viability loss |
| --- | --- |
| Cc1ccc(C(=O)O)cc1 | 18.3% (inactive) |
| COc1ccc(N)c(OC)c1 | 5.35% (inactive) |
| CC1(N)CCC(C(C)(C)N)CC1 (stereo not given) | -1.81% (inactive) |
| Cc1cccc(C(=O)O)c1[N+](=O)[O-] | 13.4% (inactive) |
| CCCCC(CC)C(=O)O (stereo not given) | 23.6% (inactive) |
| CCNc1ccccc1 | -19.7% (inactive) |
| CCN(Cc1ccccc1)c1ccccc1 | -2.08% (inactive) |
| COc1ccccc1[N+](=O)[O-] | 2.5% (inactive) |
| CC=O | 24% (inactive) |
| O=C(O)/C=C/C(=O)O | 10.5% (inactive) |
| C=C(C)C(=O)OC | -15.6% (inactive) |
| Cc1ccc(Cl)cc1 | -6.77% (inactive) |
| C=C(C)C(=O)OCCCCCCCCCC | 7.71% (inactive) |
| CCCCCCCCCCCCOCC1CO1 (stereo not given) | -11.8% (inactive) |
| C1CCCC1 | 19.6% (inactive) |
| CC1CCC2CC1C2(C)C (stereo not given) | -14.6% (inactive) |
| C=CC(=O)NC(C)C | 15.5% (inactive) |
| CC(C)CO | 7.34% (inactive) |
| Nc1cc(Cl)c(N)c(Cl)c1 | -8.32% (inactive) |
| O=Cc1ccc(CO)o1 | -2.76% (inactive) |

| Structure (SMILES) | activity change, negative = viability loss |
| --- | --- |
| CCCCN(CCO)CCCC | 12.5% (inactive) |
| Cc1cccc(C)c1[N+](=O)[O-] | 0.858% (inactive) |
| CC(=O)Nc1ccc(N)cc1 | -5.2% (inactive) |
| CC(N)CN (stereo not given) | 15.1% (inactive) |
| ClCCl | -18.4% (inactive) |
| CC(C)CCOC(=O)/C=C/c1ccccc1 | -2.6% (inactive) |
| O=Cc1ccc(Cl)cc1 | -10.3% (inactive) |
| CCCCCCCCC | 3.62% (inactive) |
| CCCCCCC(=O)O | 13.4% (inactive) |
| O=C1CCCCC1 | 5.9% (inactive) |
| COc1ccc(N=[N+]([O-])c2ccc(OC)cc2)cc1 | 12.3% (inactive) |
| C=Cc1ccc(C=C)cc1 | 3.81% (inactive) |
| Oc1c(Cl)ccc(Cl)c1Cl | -14.1% (inactive) |
| CC(=O)c1cc(C)oc1C | 19.3% (inactive) |
| ClC/C=C/CCl | 11.2% (inactive) |
| Clc1ccc(Cl)c(Cl)c1Cl | -9% (inactive) |
| CCOCCO | -1.27% (inactive) |
| CC(=O)OC(C)C | 7.27% (inactive) |
| CC(=O)c1nccs1 | 15.9% (inactive) |
| ICCc1ccccc1 | -5.96% (inactive) |
